Test results as given in PubChem BioAssay (NCI).
About 83,000 compounds went through this panel and 20% of them were active in at least one assay; those are over-represented in the sample as a whole.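 Compound tested at a single concentration for 48 hours in 96-well plates; a percent growth value below 10 was scored as active.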 Active and inactive are the calls of the source.

Columns and labels:
Test in all cases: NCI-60 one-dose screen, 48 h (100 = growth as untreated, 0 = no growth, -100 = all killed)
Settings in all cases: 10 µM unless noted
[1] = test system: SK-MEL-2 melanoma
[2] = test system: UO-31 renal
[3] = test system: TK-10 renal
[4] = test system: ACHN renal
[5] = test system: A498 renal
[6] = test system: CCRF-CEM leukemia
[7] = test system: MOLT-4 leukemia
[8] = test system: SN12C renal
[9] = test system: CAKI-1 renal

Measured: growth

CCOC(=S)SCc1ccc(Cl)cc1
inactive: [1] 105% | [2] 91.1% | [3] 105% | [4] 98.1% | [5] 75.8% | [6] 130% | [7] 82.2%

Cn1c2ccccc2c2c3[nH]c(=O)[nH]c(=O)c3c3c4ccccc4n(C)c3c21
inactive: [1] 67% | [8] 33.7% | [3] 36.4% | [9] 41.5% | [6] 52.9% | [7] 49.4%
active: [4] 7.31% | [5] -4.05%

COc1cc(C2C(C(=O)c3cccs3)=C(O)C(=O)N2CCN2CCOCC2)cc(OC)c1OC (stereo not given)
inactive: [1] 102% | [8] 104% | [3] 99.2% | [4] 102% | [9] 101% | [5] 84.8% | [6] 120% | [7] 129%

CCCCCCCCCCCCCCCCNCCC[C@@H](C)[C@H]1CC[C@H]2[C@@H]3[C@H](OCCCN)C[C@@H]4C[C@H](OCCCN)CC[C@]4(C)[C@H]3C[C@H](OCCCN)[C@]12C
active: [8] -82.9% | [2] -52.5% | [3] -60.3% | [4] -26.5% | [9] -70.8% | [5] -5.88% | [6] -45.5% | [7] -33.7%

Oc1ccccc1/C=N/Nc1ccc2ccccc2n1
active: [7] 7.34%
inactive: [1] 64.5% | [8] 61.8% | [3] 62.8% | [4] 40.6% | [9] 15.3% | [5] 107% | [6] 10.7%

Cc1cccc(NC(=O)c2sc3nc4c(cc3c2N)C(=O)CCC4)c1
inactive: [1] 64.7% | [8] 44.2% | [2] 41.2% | [3] 75.6% | [4] 51.9% | [6] 25.4% | [7] 51.1%
active: [5] -12.2%

O=C1C(Cl)=C(Cl)C(=O)c2c1nc1n2CCCC1
active: [4] -8.54% | [7] 9.16%
inactive: [1] 88.1% | [8] 96.5% | [2] 88.8% | [3] 60% | [5] 76.2% | [6] 11.7%

COc1ccc(C(=O)/C=C/c2c(Cl)c3c(c(OC)c2Cl)OCC(=O)N3)cc1
active: [6] 5.04% | [7] 0.538%
inactive: [8] 27.8% | [2] 56.7% | [3] 57.3% | [4] 41.8% | [9] 20.2% | [5] 83.5%

COc1cccc(NC(=O)c2sc3nc4c(cc3c2N)CN(Cc2ccccc2)CC4)c1
inactive: [1] 66.8% | [8] 74% | [2] 42.9% | [3] 79.7% | [4] 54% | [5] 42.8% | [6] 60.9% | [7] 65.1%

Cn1cc(-c2ccc(-c3cn(C)c4ncccc34)[nH]2)c2cccnc21
active: [2] -81.3% | [3] -30% | [4] 4.29%
inactive: [8] 75.6% | [9] 54.6% | [5] 83.3% | [6] 28.3%

COc1ccc(CN(c2ccc(C)cc2)C2OC(=O)c3ccccc32)cc1OC (stereo not given)
inactive: [1] 95.3% | [8] 99.1% | [2] 94.3% | [3] 107% | [4] 95% | [5] 79.4% | [6] 91.3% | [7] 98.6%

CCC(C)[C@@H]1NC(=O)[C@@H]2CCCN2C(=O)[C@H](Cc2ccccc2)NC(=O)[C@@H]2CCCN2C(=O)[C@H](Cc2ccccc2)NC(=O)[C@@H]2CCCN2C(=O)[C@H](Cc2ccccc2)NC1=O (stereo not given in full)
inactive: [8] 102% | [2] 105% | [3] 104% | [4] 103% | [9] 94.1% | [5] 108% | [6] 92.7% | [7] 89.7%

CC/C(=C(\c1ccc(O)cc1)c1ccc(OCCN(C)CCN(C)C(=O)CCCCC(=O)c2c(C)[nH]c(/C=C3\N=C(c4ccc[nH]4)C=C3OC)c2C)cc1)c1ccccc1
inactive: [8] 82.9% | [2] 55.8% | [3] 119% | [4] 92.5% | [9] 78.5% | [5] 66.5% | [6] 45.6% | [7] 56%

CCOc1ccc(Nc2nc(-c3c(C)nc4ncccn34)cs2)cc1
inactive: [8] 14.3% | [3] 54.1% | [4] 20.5% | [9] 34.1%
active: [5] -17.2% | [6] -4.93% | [7] 8.54%

CN(C)CCCC(=O)Nc1ccc(Cn2nnc3c2C(=O)c2nnn(Cc4ccc(NC(=O)CCCN(C)C)cc4)c2C3=O)cc1
inactive: [2] 94.5% | [4] 102% | [9] 91% | [5] 72.9% | [6] 16.8% | [7] 11.4%
active: [8] -29.4%

COc1ccc2nc3cc(Cl)ccc3c(N3CCN(c4nccc(Nc5ccccc5)n4)CC3)c2c1
active: [6] 7.71% | [7] 5.37%
inactive: [8] 62% | [3] 65.6% | [4] 52.1% | [9] 51.2% | [5] 16.6%

COc1ccc2nc3cc(Cl)ccc3c(N3CCN(c4ccnc(N5CCN(C)CC5)n4)CC3)c2c1
active: [3] 8.16% | [6] -27.9% | [7] -24%
inactive: [8] 36.9% | [2] 51.2% | [4] 36.9% | [9] 49.7% | [5] 68.1%

COc1ccc2nc3cc(Cl)ccc3c(N3CCN(c4nccc(Nc5ccc(Cl)cc5)n4)CC3)c2c1
inactive: [8] 74% | [2] 54.8% | [3] 55.8% | [4] 58.2% | [9] 46.4%
active: [6] 5.59% | [7] 3.98%

O=C(Nc1cccc2[nH]c(C(F)(F)F)nc12)c1ccc(Br)cc1F
inactive: [8] 26.5% | [2] 10.9% | [3] 52.8% | [4] 33.5% | [9] 14.6% | [6] 47.1% | [7] 26.9%
active: [5] -0.338%

Cn1cc(-c2nc(-c3c[nH]c4ccccc34)cs2)c2cccnc21
inactive: [8] 52.7% | [2] 43.8% | [3] 44% | [4] 56.8% | [9] 29.7% | [7] 19.9%
active: [5] -0.249% | [6] 7.02%

COc1ccc2nc3cc(Cl)ccc3c(N3CCN(c4nccc(NCc5ccccc5)n4)CC3)c2c1
active: [6] 0.798% | [7] 5.21%
inactive: [8] 76% | [2] 45.9% | [3] 62.6% | [4] 68.5% | [9] 62.2% | [5] 28.8%

CCCCCN(CCCCC)CCC[C@@H](C)[C@H]1CC[C@H]2[C@@H]3[C@H](OCCCN)C[C@@H]4C[C@H](OCCCN)CC[C@]4(C)[C@H]3C[C@H](OCCCN)[C@]12C
inactive: [8] 54.3% | [2] 65.2% | [4] 54.7% | [9] 75.8% | [5] 92.8% | [6] 15.3% | [7] 41.1%

O=C1/C(=C/c2ccc(Cl)cc2Cl)CN(S(=O)(=O)c2ccccc2)C/C1=C\c1ccc(Cl)cc1Cl
inactive: [5] 76.4%
active: [8] -47.5% | [2] -61.4% | [3] -22.2% | [4] 2.01% | [6] -13.2% | [7] 3.37%

CCN(CC)CCC(=O)Nc1ccc(Cn2nnc3c2C(=O)c2nnn(Cc4ccc(NC(=O)CCN(CC)CC)cc4)c2C3=O)cc1
active: [8] -50.1% | [6] -13% | [7] -28.9%
inactive: [2] 99.9% | [3] 122% | [4] 87.6% | [9] 85.9% | [5] 14.6%

O=C1C[C@H](N2C(=O)c3ccccc3S2(=O)=O)C2CO[C@@H]1O2
inactive: [8] 91.8% | [2] 63.7% | [3] 92.4% | [4] 78.2% | [5] 93.9% | [7] 79%
active: [9] -80.1% | [6] 4.58%

NC1=CSC2=N/C(=C\c3ccc(Cl)cc3)C(=O)N12
active: [6] -13.5% | [7] 8.12%
inactive: [8] 76.8% | [2] 58.2% | [3] 72.8% | [4] 88.3% | [9] 38.8% | [5] 65.6%

CC(=O)N1CC(Nc2ccc(OC(F)(F)F)cc2)=CC1=O
inactive: [8] 56.7% | [2] 65.7% | [4] 53.4% | [6] 11% | [7] 27.1%

COc1ccc(/C=C2\N=C3SC=C(N)N3C2=O)cc1
active: [2] -4.09% | [9] -33% | [5] 5.67% | [6] -40.2% | [7] -15.9%
inactive: [8] 20.4% | [3] 19.5% | [4] 33%

COc1ccc(/C=c2/c(=O)[nH]c3nc4sc(C)c(C)c4c(=O)n23)cc1
inactive: [8] 84% | [3] 101% | [4] 91.5% | [9] 74.2% | [5] 101% | [6] 66.9% | [7] 62.3%
